Where “and” joins values, the source holds several entries; their conditions need not be identical. Equal entries are not always repeated. Records with an inconclusive call do not appear. Entries that show only a call come without a potency. Some structures have more than one record in an assay (separate samples or runs), and their calls can disagree. Calls of active or inactive are those of the source. The call rests on the fitted dose curve; in most records, active means well fitted curve in the direction sought with a large enough effect in the repeat runs; inconclusive means weak or mixed curves; inactive means no such curve, though single readings can be large; an effect the other way counts as inactive or inconclusive.
Columns and labels:
[1] = biological target: Cytochrome P450 1A2 (Homo sapiens) (UniProt P05177); assay: Cytochrome P450 Family 1 Subfamily A Member 2 (CYP1A2) small molecule antagonists: luciferase reporter qHTS assay (AID 1671199); further: potency means the concentration at half of the fitted maximal effect
Chain of Cytochrome P450 1A2 (Homo sapiens) (P05177 whole entry, looked up): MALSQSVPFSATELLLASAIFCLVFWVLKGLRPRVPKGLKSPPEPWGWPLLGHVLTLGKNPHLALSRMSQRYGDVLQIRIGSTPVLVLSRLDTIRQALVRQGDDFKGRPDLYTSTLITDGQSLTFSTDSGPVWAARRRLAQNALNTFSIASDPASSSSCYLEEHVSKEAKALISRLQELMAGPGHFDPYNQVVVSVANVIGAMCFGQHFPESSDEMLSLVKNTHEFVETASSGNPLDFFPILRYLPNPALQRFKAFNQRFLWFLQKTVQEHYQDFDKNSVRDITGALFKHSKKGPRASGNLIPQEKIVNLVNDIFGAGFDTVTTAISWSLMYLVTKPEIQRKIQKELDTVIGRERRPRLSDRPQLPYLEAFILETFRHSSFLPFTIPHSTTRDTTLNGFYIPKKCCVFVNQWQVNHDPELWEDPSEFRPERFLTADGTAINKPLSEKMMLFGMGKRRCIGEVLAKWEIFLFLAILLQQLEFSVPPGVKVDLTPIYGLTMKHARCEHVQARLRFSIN
Procedure, shortened: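 Luminescence readout (relative luminescence units) after luciferin detection reagent, 20 min RT. Preceded by 1 h room-temperature CYP1A2 reaction with NADPH regeneration solution following 10 min compound preincubation with enzyme and proluciferin substrate. Furafylline positive control.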

[2] = biological target: Voltage-gated inwardly rectifying potassium channel KCNH2 (Homo sapiens) (UniProt Q12809); assay: Human Ether-a-go-go-Related Gene (hERG) channel small molecule antagonists: fluorescence cell-based qHTS assay (AID 1671200);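 further: hERG-expressing U2OS cells given a thallium stimulus after FluxOR II dye loading; series mostly up to about 77 µM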
Chain of Voltage-gated inwardly rectifying potassium channel KCNH2 (Homo sapiens) (Q12809 whole entry, looked up): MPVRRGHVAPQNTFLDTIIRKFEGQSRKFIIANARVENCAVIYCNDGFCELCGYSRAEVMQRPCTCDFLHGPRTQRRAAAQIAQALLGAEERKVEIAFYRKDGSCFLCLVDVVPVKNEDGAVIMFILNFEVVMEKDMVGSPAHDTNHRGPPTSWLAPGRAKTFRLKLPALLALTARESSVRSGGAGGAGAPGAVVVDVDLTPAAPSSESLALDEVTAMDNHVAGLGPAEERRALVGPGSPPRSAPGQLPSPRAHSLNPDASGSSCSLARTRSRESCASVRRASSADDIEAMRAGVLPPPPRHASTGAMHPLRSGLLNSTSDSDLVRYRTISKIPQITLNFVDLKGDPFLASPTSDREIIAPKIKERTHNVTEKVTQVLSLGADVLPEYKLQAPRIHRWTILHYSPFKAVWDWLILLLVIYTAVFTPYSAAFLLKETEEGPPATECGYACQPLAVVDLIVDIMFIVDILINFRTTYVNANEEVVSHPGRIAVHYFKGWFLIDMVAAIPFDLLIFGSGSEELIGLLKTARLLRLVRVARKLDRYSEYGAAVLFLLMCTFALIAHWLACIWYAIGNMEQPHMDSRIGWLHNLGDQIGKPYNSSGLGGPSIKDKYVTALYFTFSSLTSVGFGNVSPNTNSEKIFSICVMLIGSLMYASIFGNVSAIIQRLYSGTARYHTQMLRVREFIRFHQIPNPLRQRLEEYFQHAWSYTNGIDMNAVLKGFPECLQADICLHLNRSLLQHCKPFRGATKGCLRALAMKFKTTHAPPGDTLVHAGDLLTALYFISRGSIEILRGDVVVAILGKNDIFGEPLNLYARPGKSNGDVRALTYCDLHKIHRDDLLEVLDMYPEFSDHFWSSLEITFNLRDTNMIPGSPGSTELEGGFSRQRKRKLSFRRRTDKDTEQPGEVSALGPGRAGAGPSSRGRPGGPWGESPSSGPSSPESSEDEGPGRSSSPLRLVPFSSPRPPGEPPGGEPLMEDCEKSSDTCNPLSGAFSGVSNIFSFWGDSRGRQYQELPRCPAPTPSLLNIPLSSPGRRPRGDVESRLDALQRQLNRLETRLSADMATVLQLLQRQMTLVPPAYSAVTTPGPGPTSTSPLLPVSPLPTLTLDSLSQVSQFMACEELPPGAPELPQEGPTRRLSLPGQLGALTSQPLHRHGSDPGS
Procedure, shortened: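 Read-out: thallium influx as a surrogate for potassium, tracked as fluorescence (480 nm ex/540 nm em) every second for 2 min after Stimulus Buffer addition in dye-loaded hERG-U2OS cells.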

[3] = biological target: Cytochrome P450 3A4 (Homo sapiens) (UniProt P08684); assay: Cytochrome P450 Family 3 Subfamily A Member 4 (CYP3A4) small molecule antagonists: luciferase reporter qHTS assay (AID 1671201); further: potency means the concentration at half of the fitted maximal effect
Chain of Cytochrome P450 3A4 (Homo sapiens) (P08684 whole entry, looked up): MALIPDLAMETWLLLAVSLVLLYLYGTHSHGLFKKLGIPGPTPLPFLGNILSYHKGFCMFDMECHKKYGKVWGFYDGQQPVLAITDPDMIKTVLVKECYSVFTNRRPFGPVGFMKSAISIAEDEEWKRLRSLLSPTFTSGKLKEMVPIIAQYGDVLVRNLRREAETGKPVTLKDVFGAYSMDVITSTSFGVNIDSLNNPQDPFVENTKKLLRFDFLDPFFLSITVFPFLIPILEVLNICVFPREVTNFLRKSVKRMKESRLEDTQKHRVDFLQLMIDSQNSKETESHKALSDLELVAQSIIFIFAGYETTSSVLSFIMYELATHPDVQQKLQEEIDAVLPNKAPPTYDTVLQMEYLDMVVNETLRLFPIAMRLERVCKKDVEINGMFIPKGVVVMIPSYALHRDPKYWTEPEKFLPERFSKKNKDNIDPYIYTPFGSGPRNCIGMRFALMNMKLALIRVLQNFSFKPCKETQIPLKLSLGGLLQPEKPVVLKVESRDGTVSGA
Procedure, shortened: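 Luminescent readout (RLU) proportional to CYP3A4 activity, from luciferin generated off a proluciferin substrate. Enzyme–substrate mix plus compound 10 min at room temp, NADPH regeneration 1 h, detection reagent 20 min.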
Further: nearly all actives have a fitted effect of over 50% in size.

Structure (SMILES) | Potency [1] | Potency [2] | Potency [3]
CCC[CH2][Sn]([Cl])([Cl])[Cl] | inactive | inactive | inactive
CCC[N+](=O)[O-] | inactive | inactive | inactive
c1ccc(OP(Oc2ccccc2)Oc2ccccc2)cc1 | inactive | inactive | inactive
CCCCCCCCCl | inactive | inactive | inactive
O=Cc1cccc(Oc2ccccc2)c1 | 35.9 µM (active) and inactive | inactive | inactive
CCC12COCN1COC2 | inactive | inactive | 40 µM (active) and inactive
Cc1cc(-c2cc(C)c(N)c(C)c2)cc(C)c1N | 712 nM (active) and 311 nM (active) | inactive | 34.9 µM (active)
Cc1cccc([N+](=O)[O-])c1 | inactive | inactive | inactive
Nc1ccc(Br)cc1 | 44.8 µM (active) | – | –
CNC(=O)Oc1ccccc1OC(C)C | 35.6 µM (active) | inactive | inactive
C1CN2CCN1CC2 | inactive | inactive | inactive
CN(N=O)c1ccccc1 | inactive | inactive | inactive
CCCCCOC(=O)c1ccccc1C(=O)OCCCCC | 17.8 µM (active) and 8.94 µM (active) | – | –
O=c1[nH]c2ccccc2c(=O)o1 | inactive and 35.6 µM (active) | inactive | inactive
CC(C)(C)OOC(=O)c1ccccc1 | inactive | inactive | inactive
C#CC(C)(C)NC(=O)c1cc(Cl)cc(Cl)c1 | 5.07 µM (active) and 15.9 µM (active) | inactive | 20.2 µM (active) and 35.6 µM (active)
O=NN1CCCC1 | 33.2 µM (active) and inactive | inactive | inactive
COP(N)(=O)SC (stereo not given) | inactive | inactive | inactive
CON(C)C(=O)Nc1ccc(Cl)c(Cl)c1 | 1.42 µM (active) and 3.17 µM (active) | inactive | inactive
Clc1ccccc1Cl | inactive | inactive | inactive
CCOC(=O)c1ccccc1C(=O)OCC | 3.22 µM (active) and 3.17 µM (active) | inactive | inactive
C=CC(N)=O | 35.7 µM (active) and inactive | – | –

Structure (SMILES) | Potency [1] | Potency [2] | Potency [3]
Cc1ccc(N)cc1Cl | 1.28 µM (active) and 1.59 µM (active) | inactive | –
CC(C)C1(C)N=C(c2nc3ccccc3cc2C(=O)O)NC1=O (stereo not given) | inactive | inactive | inactive
CC(C)N1C(=O)c2ccccc2NS1(=O)=O | inactive | inactive | inactive
Cc1ccc([N+](=O)[O-])cc1C | inactive | inactive | inactive
NCC(O)c1ccc(O)cc1 (stereo not given) | inactive | inactive | inactive
O=c1n(Cl)c(=O)n(Cl)c(=O)n1Cl | inactive | inactive | inactive
COC(=O)NC(=S)Nc1ccccc1NC(=S)NC(=O)OC | 31.7 µM (active) | inactive | –
COC(=O)c1ccccc1C(=O)OC | 31.9 µM (active) and 25.2 µM (active) | inactive | inactive
CCN(CC)CCO | inactive and 31.7 µM (active) | inactive | inactive
COc1ccc2c3c1O[C@H]1[C@@H](O)C=C[C@H]4[C@@H](C2)N(C)CC[C@@]341 | inactive | inactive | inactive
CC(C)(C)C(O)(CCc1ccc(Cl)cc1)Cn1cncn1 (stereo not given) | 32.1 µM (active) and 28.3 µM (active) | inactive | 114 nM (active) and 200 nM (active)
CCCC1COC(Cn2cncn2)(c2ccc(Cl)cc2Cl)O1 (stereo not given) | 20.4 µM (active) and 31.7 µM (active) | inactive | 51.2 nM (active) and 56.4 nM (active)
O=NN1CCCCCCC1 | inactive | inactive | inactive
O=c1[nH]c(=O)[nH]c(=O)[nH]1 | inactive | inactive | inactive
Clc1cccc(Cl)c1Cl | – | inactive | inactive
Cc1ccccc1O | 39.9 µM (active) | – | inactive
C1CC2OC2CC1C1CO1 (stereo not given) | inactive | – | inactive
CCCCN(CCCC)SN(C)C(=O)Oc1cccc2c1OC(C)(C)C2 | – | inactive | 14.4 µM (active) and 12.6 µM (active)
Cc1ccc(N)cc1N | 30.9 µM (active) and 35.6 µM (active) | inactive | 30.9 µM (active)
c1ccc2c(c1)Oc1ccccc1O2 | – | inactive | inactive
C#CCN(C)[C@H](C)Cc1ccccc1 | 17.8 µM (active) and inactive | – | inactive

Source: PubChem BioAssay (Tox21)
